# Source: PubChem BioAssay (Broad Institute)
# aSyn 5UTR act = Activators via SNCA 5'UTR binding, MLPCN | actives 7.1% (n = 300,000) | AID 1814, 2009 | activity score, % (tested at 7.5 µM), hits read low | alpha-synuclein 5'UTR reporter, activators screen; in the data active = activity score below about -60%
# * hit, by the source's call. Not all results are given here.
SMILES,aSyn 5UTR act
CCCCCC(=O)N/N=C(\C)c1ccc(N2CCCCC2)cc1,-65.0*
O=C(Nc1ccc(SC(F)F)cc1)c1ccc(F)cc1,-162.8*
Clc1ccc2oc(-c3ccccc3)nc2c1,-151.2*
COc1cc(C=O)ccc1Oc1nnnn1-c1ccc(C(N)=O)cc1,-67.5*
Cc1ccc(/C=N/Nc2nc3ccccc3[nH]2)s1,-311.7*
CCOC(=O)N1CCN(C(=O)c2ccc3nc(N4CCC(C)CC4)sc3c2)CC1,-123.6*
COc1ccc(OCc2cc(C(=O)NCC(C)Oc3cccnc3)no2)c(Cl)c1 (stereo not given),-85.0*
N#C/C(=C/c1ccc(N2CCCCCC2)o1)c1ccc(Cl)cc1,-299.3*
CCCOc1ccc2nc(NC(=O)OC)[nH]c2c1,83.9
CCC(=O)NC(c1cccs1)c1ccc2cccnc2c1O (stereo not given),79.6
O=C(NCC1CCCN(C(=O)c2cscn2)C1)c1ccccc1Cl (stereo not given),-78.2*
COc1ccc(C2CC(c3ccc(OC)c(OC)c3)=NN2S(C)(=O)=O)cc1 (stereo not given),-169.5*
Cc1cc(Cl)ccc1OCC(=O)Nc1ccccc1CO,-80.9*
N#C/C(=C\c1ccc(N2CCOCC2)o1)C(=O)Nc1ccc(O)cc1,-101.1*
COc1ccc2[nH]c(=O)c(-c3noc(-c4ccccc4)n3)cc2c1,-121.4*
Cn1c(C(=O)Nc2ccccc2)cc2sccc21,-171.7*
O=C(NCCSc1ccccn1)c1ccc(Cl)cc1Cl,-92.5*
C/C(=N\NC(=O)c1ccccc1)c1ccccc1F,-88.3*
CCC(=O)Nc1ccc(/C=C(\C(C)=O)C(=O)c2ccccc2)cc1,-77.5*
CNc1ccc(/C=C/C(=O)c2ccc3c(c2)OCCO3)cc1[N+](=O)[O-],-64.3*
COc1ccc(-c2oc3ccc(N4CCOCC4)cc3c2C#CCO)cc1,-91.9*
Cc1cc(C)nc(NC(=O)CSc2nc3ccccc3s2)n1,-203.1*
Cc1ccc(Cl)cc1Nc1nc(-c2sc(NC(=O)c3ccccc3)nc2C)cs1,-94.4*
Cc1ccc2[nH]c3c(NCc4ccccc4)ncnc3c2c1,-94.8*
CSc1ccc(CNc2ccc(C)c(C)c2)cc1,-139.1*
SMILES,aSyn 5UTR act
COc1ccccc1C(=O)Nc1cc(-c2ccc(C)cc2)no1,-177.7*
O=c1nc2c(-c3cccc(Br)c3)n[nH]n2c2ccccc12,-175.9*
COc1ccc(NC(=O)C2C3CC/C=C\CCC32)cc1 (stereo not given),-140.7*
CCOC(=O)c1sc(NC(=O)c2cc3c(s2)CCC(C)C3)nc1C (stereo not given),-101.5*
Fc1ccccc1COc1ccc(C(=S)N2CCCC2)cc1,-95.7*
CCN(C(=O)c1ccco1)c1nnc(-c2ccc(OC)cc2)s1,-135.4*
CCOc1cc(NC(=S)N2CCC(C(N)=O)CC2)c(C(=O)OC)cc1OCC,31.9
CSc1cccc(NC(=S)Nc2ccc(F)cc2)c1,-196.4*
Cc1cccc(NC(=O)c2ccccc2OCC(=O)c2ccc(F)cc2)c1,29.8
COc1cccc(-c2noc(-c3ccc(Cl)nc3)n2)c1,-182.1*
CCCN1CCC(=O)N([C@H](CSc2ccc(C)cc2)CC(C)C)CC1,-174.8*
Cc1ccccc1/C(N)=N/OC(=O)c1cccs1,-119.6*
O=C(Nc1ccc2c(c1)OCO2)Nc1ccccc1F,-135.9*
CC(C)(C)OC(=O)N/N=C\c1ccc(OC(=O)c2ccco2)cc1,-84.4*
Cc1cc(C(=O)COc2cccnc2[N+](=O)[O-])c(C)n1-c1ccccc1F,67.5
Cc1ccc(-c2noc(CSc3ccccc3)n2)cc1,-84.3*
COc1ccc(NC(=O)CSCc2ccccc2C)cc1,-90.3*
Oc1cccc(/C=N/Nc2cccc3cccnc23)c1,-142.5*
CCC(C)c1ccc(NC(=O)C2CC3CCC2C3)cc1 (stereo not given),-99.3*
COc1ccccc1C(=O)Nc1ccc(N2CCCCC2)cc1,-65.9*
CCN(CC)S(=O)(=O)c1cc(OC)ccc1N=Nc1ccc(O)c2ncccc12,59.5
CSc1ccccc1C(=O)Nc1ncc(C)s1,-62.8*
O=C1OC(c2ccccc2)/C(=C(/O)c2ccccc2)C1=O (stereo not given),-63.7*
Nc1ccc(-c2nc3ccc(C(=O)O)cc3s2)cc1,95.4
N#C/C(=C\c1ccc(OC(=O)c2cccs2)cc1)c1nc2ccccc2[nH]1,-153.0*
SMILES,aSyn 5UTR act
O=[N+]([O-])c1ccc(-c2csc(N3CCCCCC3)n2)cc1,-77.6*
CCn1nnc(NC(=O)c2cccc(-c3cc4ccccc4oc3=O)c2)n1,-104.9*
CCOc1ccc(C(=O)OCC(=O)c2c(N)n(C)c(=O)n(C)c2=O)cc1OCC,-117.6*
CN(C)CCN(C(=O)c1ccc2c(c1)OCCO2)c1nc2cc3c(cc2s1)OCO3,-76.9*
Cc1cc(N(CCO)CCO)ccc1N=Nc1cc(F)ccc1F,-137.4*
Cc1ccc(OCC(=O)Nc2ccccc2C(N)=O)cc1,-97.9*
CCc1ccc(C(=O)N/N=C/c2ccc(Cl)cc2Cl)nc1,-75.1*
CCOc1ccccc1NC(=O)c1ccc2[nH]c(C)c(C)c2c1,-90.5*
CC1=CCC(COC(=O)Nc2ccccc2)CC1 (stereo not given),-138.9*
Oc1ccccc1CNc1ccc2c(c1)OCCO2,-71.8*
Clc1ccc2nc(N3CCCCC3)[nH]c2c1,-123.3*
Cc1ccc(-c2nc3ncccn3c2Nc2ccc3c(c2)OCCO3)cc1,-64.0*
COc1cc(C(=O)OCC#N)ccc1OCc1c(C)noc1C,-66.4*
C[C@H]1O[C@@H](O[C@H]2[C@@H](O)C[C@H](O[C@H]3[C@@H](O)C[C@H](O[C@H]4CC[C@@]5(C)[C@H](CC[C@@H]6[C@@H]5C[C@@H](O)[C@]5(C)[C@@H](C7=CC(=O)OC7)CC[C@]65O)C4)O[C@@H]3C)O[C@@H]2C)C[C@H](O)[C@@H]1O,112.5
O=C(COC(=O)c1ccc(Cl)nc1)c1ccc2c(c1)OCCO2,-70.6*
CCC(C)c1ccc(NC(=O)c2cccs2)cc1 (stereo not given),-71.0*
O=C(NCCSCc1ccco1)Nc1ccc(Cl)cc1,-134.1*
CCOC(=O)c1cc(C(=O)Nc2cccc(C)c2)nn1C,-120.6*
O=C(CC(Nc1ccccc1Cl)C(=O)OCC(=O)c1cccs1)c1ccccc1 (stereo not given),-118.5*
CC(C)COc1ccc(C(=O)Nc2sc3c(c2C(=O)O)CC(C)(C)OC3)cc1,62.6
COC(=O)N/N=C\c1ccc(-c2cc(Cl)c(Cl)cc2Cl)o1,54.5
Clc1ccc(Oc2cnc3ccccc3n2)cc1,-79.8*
CCOC(=O)C1(Cc2cccc(OC)c2)CCCN(C(=O)c2cc(C)[nH]n2)C1 (stereo not given),-130.5*
Cc1ccccc1-c1nnc(SCc2ccccc2)o1,-190.7*
O=C1NC(=Nc2ccccc2)S/C1=C/c1cccs1,-117.3*
SMILES,aSyn 5UTR act
N#C/C(=C\c1c(Cl)cccc1Cl)c1nc2ccccc2[nH]1,-63.7*
CC(=O)Nc1ccc(S(=O)(=O)N(Cc2cc3ccc(C)cc3[nH]c2=O)CC2CCCO2)cc1 (stereo not given),82.4
Cc1occc1C(=O)NN=C1C2CC3CC(C2)CC1C3,-140.9*
CN(C)S(=O)(=O)c1ccc(C(=O)NCCOc2ccccc2)cc1,-106.3*
CC(C)(C)S(=O)(=O)c1cnc2c(-c3ccsc3)cnn2c1N,-74.4*
Cc1ccc(C=Nc2ccccc2C(N)=O)cc1,-109.2*
COC(=O)c1cc(-c2ccc(C)cc2)n[nH]1,-106.3*
CCn1c(C)csc1=NC(=O)c1ccccc1,-112.1*
CCOc1ccc(-c2cc(CCCC(=O)Nc3cccc(OC)c3)no2)cc1,67.5
COC(=O)C1(Cc2cc(-c3ccccc3)no2)CCN(C(=O)OC(C)(C)C)CC1,-82.2*
COc1ccc(-c2noc(-c3ccoc3C)n2)cc1,-142.9*
COc1ccc(NC(=O)C(=O)Nc2cccc3cccnc23)cc1OC,-114.0*
c1ccc(-c2nc3ccccc3s2)nc1,-86.9*
COCCNC(=O)c1cc(-c2cccs2)on1,-289.1*
CCOc1ccc(NC(=O)Nc2cccs2)cc1,-160.8*
c1ccc(Cn2cc(CSc3ccccc3)nn2)cc1,-137.1*
